Laboratory results: article PMC5700166
Numbering of substitutions follows the chain as printed.

What was measured:
Assay in all cases: protein-binding microarray (PBM); PBM: ~300 nM protein, 6 mM HEPES pH 7.8, 80 mM KCl, 0.5 mM EDTA, 0.5 mM EGTA, 6% glycerol, 35 ng/ul poly-dIdC, 1% milk, 1 h, room temperature; Ap Aiptasia and Nv Nematostella (sea anemones) / Co Capsaspora / Aq Amphimedon (sponge) / Dm Drosophila / Hu human; RHD is the Rel homology domain; high values mean tight binding
Conditions in all cases: dsDNA, one strand shown
GST-Ap-NF-kB RHD = biological target: T1, GST-Ap-NF-kB RHD (Exaiptasia pallida (Aiptasia), UniProt A0A913YAJ5 2-422)
T1 sequence: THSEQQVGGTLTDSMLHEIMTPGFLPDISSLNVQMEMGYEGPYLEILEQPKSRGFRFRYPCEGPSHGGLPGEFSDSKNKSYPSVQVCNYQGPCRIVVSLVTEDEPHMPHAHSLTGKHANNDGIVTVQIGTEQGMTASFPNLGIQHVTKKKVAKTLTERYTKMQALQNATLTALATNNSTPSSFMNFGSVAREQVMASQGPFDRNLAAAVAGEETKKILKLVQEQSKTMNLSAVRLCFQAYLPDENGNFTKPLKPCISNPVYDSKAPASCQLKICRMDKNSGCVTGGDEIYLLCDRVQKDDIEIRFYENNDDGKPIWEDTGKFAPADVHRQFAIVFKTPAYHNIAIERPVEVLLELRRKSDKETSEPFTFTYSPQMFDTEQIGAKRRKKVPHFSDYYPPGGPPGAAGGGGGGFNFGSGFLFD

[1] = biological target: T2, GST-Nv-NF-kB (Cys allele) (Nematostella vectensis, UniProt E5G601 2-411)
T2 sequence: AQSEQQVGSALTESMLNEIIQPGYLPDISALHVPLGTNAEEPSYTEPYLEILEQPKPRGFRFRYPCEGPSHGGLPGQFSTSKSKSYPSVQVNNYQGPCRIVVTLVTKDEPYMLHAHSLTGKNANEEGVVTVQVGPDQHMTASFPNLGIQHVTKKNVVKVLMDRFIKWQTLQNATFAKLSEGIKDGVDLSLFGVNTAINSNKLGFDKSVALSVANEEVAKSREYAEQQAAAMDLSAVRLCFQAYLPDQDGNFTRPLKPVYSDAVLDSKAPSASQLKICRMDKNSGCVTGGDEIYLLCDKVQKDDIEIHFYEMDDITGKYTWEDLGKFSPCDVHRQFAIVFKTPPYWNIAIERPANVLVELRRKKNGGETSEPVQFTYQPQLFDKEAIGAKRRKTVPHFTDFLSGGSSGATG

[2] = biological target: T3, GST-Nv-NF-kB (Ser allele) (Nematostella vectensis, UniProt A7UNT2 2-411)
T3 sequence: T2 sequence with Q21R, C66S, S207N, E215Q, V217A, E225K, A268E, D399E

GST-Co-NF-kB = biological target: T4, GST-Co-NF-kB (Capsaspora owczarzaki, UniProt F1ARL5 200-546)
T4 sequence: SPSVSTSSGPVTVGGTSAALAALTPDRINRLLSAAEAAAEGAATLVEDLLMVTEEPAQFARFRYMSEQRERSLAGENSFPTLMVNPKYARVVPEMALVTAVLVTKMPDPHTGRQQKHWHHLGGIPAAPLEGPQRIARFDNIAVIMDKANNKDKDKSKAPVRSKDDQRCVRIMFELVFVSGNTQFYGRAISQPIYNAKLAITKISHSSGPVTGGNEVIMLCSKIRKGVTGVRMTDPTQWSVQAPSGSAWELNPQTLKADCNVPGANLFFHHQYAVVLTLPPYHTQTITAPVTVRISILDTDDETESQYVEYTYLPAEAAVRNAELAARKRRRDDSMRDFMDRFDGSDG

GST-Dm-Relish = biological target: T5, GST-Dm-Relish (Drosophila melanogaster, UniProt Q94527 99-473)
T5 sequence: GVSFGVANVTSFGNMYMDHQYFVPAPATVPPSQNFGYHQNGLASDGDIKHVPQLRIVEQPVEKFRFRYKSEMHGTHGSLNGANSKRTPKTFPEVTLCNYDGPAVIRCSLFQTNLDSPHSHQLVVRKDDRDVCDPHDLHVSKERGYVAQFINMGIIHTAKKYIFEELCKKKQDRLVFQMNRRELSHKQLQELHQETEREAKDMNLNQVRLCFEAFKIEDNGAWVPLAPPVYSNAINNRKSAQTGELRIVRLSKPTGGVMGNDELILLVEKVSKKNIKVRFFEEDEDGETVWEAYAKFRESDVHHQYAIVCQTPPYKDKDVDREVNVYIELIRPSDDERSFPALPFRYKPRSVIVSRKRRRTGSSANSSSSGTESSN

GST-Aq-NF-kB = biological target: T6, GST-Aq-NF-kB (Amphimedon queenslandica, UniProt A9Y5G7 2-389)
T6 sequence: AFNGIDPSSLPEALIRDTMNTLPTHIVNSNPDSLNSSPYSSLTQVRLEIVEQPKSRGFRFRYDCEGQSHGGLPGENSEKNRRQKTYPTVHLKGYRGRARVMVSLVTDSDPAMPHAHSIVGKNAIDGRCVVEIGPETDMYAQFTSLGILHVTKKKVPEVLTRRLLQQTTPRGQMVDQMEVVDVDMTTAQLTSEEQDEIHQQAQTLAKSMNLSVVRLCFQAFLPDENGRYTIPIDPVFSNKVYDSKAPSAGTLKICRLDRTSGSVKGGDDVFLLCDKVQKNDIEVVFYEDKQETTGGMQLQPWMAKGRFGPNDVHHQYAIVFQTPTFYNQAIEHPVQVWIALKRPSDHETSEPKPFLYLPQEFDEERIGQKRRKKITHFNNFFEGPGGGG

GST-Hu-p50 = GST-Hu-p50 (Homo sapiens, UniProt P19838 7-356)
Sequence of GST-Hu-p50 (P19838 7-356): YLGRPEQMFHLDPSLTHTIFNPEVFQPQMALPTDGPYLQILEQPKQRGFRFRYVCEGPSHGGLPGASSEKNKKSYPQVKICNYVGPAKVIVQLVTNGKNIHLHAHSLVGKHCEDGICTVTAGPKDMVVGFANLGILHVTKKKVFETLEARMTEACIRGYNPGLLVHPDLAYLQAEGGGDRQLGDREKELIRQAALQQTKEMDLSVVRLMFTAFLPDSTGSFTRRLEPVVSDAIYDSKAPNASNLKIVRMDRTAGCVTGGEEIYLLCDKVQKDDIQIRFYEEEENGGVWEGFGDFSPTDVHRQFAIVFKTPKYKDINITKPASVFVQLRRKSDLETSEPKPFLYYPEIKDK

Sequence | binding signal (GST-Ap-NF-kB RHD) [z-score] | binding signal [1] [z-score] | binding signal [2] [z-score] | binding signal (GST-Co-NF-kB) [z-score] | binding signal (GST-Dm-Relish) [z-score] | binding signal (GST-Aq-NF-kB) [z-score] | binding signal (GST-Hu-p50) [z-score]
CCGATTAACATCAGGGGGAGATATGATGTTAATCGGGTCTTGATTCGCTTGACGCTGCTG | 5.8 | 5.33 | 6.74 | 8.37 | 2.53 | 4.8 | 5.93
CCGATTAACATCAGGGGATAACCTGATGTTAATCGGGTCTTGATTCGCTTGACGCTGCTG | 6.14 | 6.28 | 6.92 | 3.7 | 7.51 | 7.32 | 4.93
CCGATTAACATCAAAAAACCCCTTGATGTTAATCGGGTCTTGATTCGCTTGACGCTGCTG | 8.1 | 8.78 | 7.86 | 2.05 | 8.96 | 8 | 7.64
CCGATTAACATCAAACATTCCCTTGATGTTAATCGGGTCTTGATTCGCTTGACGCTGCTG | 2.36 | 4.96 | 4.25 | 1.95 | 2.37 | 5.41 | 3.27
CCGATTAACATCAACTCTCCCCCTGATGTTAATCGGGTCTTGATTCGCTTGACGCTGCTG | 5.78 | 4.61 | 5.62 | 7.94 | 2.14 | 4.72 | 4.41
CCGATTAACATCAAGATACCCCCTGATGTTAATCGGGTCTTGATTCGCTTGACGCTGCTG | 7.1 | 4.31 | 5.25 | 4.96 | 4.14 | 4.36 | 4.66
CCGATTAACATCAGGGAATTTGATGATGTTAATCGGGTCTTGATTCGCTTGACGCTGCTG | 3.63 | 4.8 | 5.71 | 3.17 | 2.77 | 3.69 | 3.22
CCGATTAACATCAGGAAACCCCATGATGTTAATCGGGTCTTGATTCGCTTGACGCTGCTG | 5.38 | 4.14 | 2.64 | 1.76 | 8.23 | 4.84 | 4.69
CCGATTAACATCAAGGGGGTTTCTGATGTTAATCGGGTCTTGATTCGCTTGACGCTGCTG | 9.41 | 8.37 | 8.76 | 2.34 | 9.83 | 7.81 | 7.39
CCGATTAACATCAGAAGTTCCCCTGATGTTAATCGGGTCTTGATTCGCTTGACGCTGCTG | 7.97 | 8.26 | 8.1 | 7.36 | 8 | 7.04 | 5.84
CCGATTAACATCAAATCCCCCCGTGATGTTAATCGGGTCTTGATTCGCTTGACGCTGCTG | 8.26 | 7.22 | 6.8 | 7.74 | 8.05 | 6.07 | 6.44
CCGATTAACATCAAAAAACTCCCTGATGTTAATCGGGTCTTGATTCGCTTGACGCTGCTG | 6.44 | 8.22 | 8.11 | 3.38 | 7.13 | 7.46 | 5.69
